Source: PubChem BioAssay (NCI)
Where “and” joins values, the source holds several entries; their conditions need not be identical. Equal entries are not always repeated. About 79,000 compounds went through this panel and 15% of them were active in at least one assay; those are over-represented in the sample as a whole. Cut-off read from the data, not from the text of the source: active = growth inhibition above about 70%; inactive = the rest.

Key:
[1] = NCI Yeast Anticancer Drug Screen. Data for the rad50 strain (AID 155);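 note: 0% = growth of vehicle-only cultures of the same strain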; settings: S. cerevisiae rad50 strain growth inhibition, hits give high values; at 50.0 µM unless noted
How it was run: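 A DNA repair-deficient yeast mutant serves as the test organism; compound-induced growth inhibition is calculated against vehicle-treated cells.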

[2] = NCI Yeast Anticancer Drug Screen. Data for the mec2-1 strain (AID 157); settings: S. cerevisiae mec2-1 strain, hits give high values; at 50.0 µM unless noted
How it was run: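 Cells of the genetically defined mec2-1 yeast strain are incubated with test compound. Inhibition of growth is calculated against vehicle-treated controls.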

[3] = NCI Yeast Anticancer Drug Screen. Data for the sgs1 mgt1 strain (AID 161);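 note: 0% = growth of cultures given vehicle only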; settings: S. cerevisiae sgs1 mgt1 strain, hits give high values; at 50.0 µM unless noted
How it was run: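 Test agents were incubated with a DNA-repair-mutant yeast strain. Growth was then read and compared against vehicle-treated controls.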

[4] = NCI Yeast Anticancer Drug Screen. Data for the cln2 rad14 strain (AID 165);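 note: 0% = growth equal to vehicle treated cultures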; settings: S. cerevisiae cln2 rad14 strain, hits give high values; at 50.0 µM unless noted
How it was run: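 The screen exposed genetically defined yeast (cln2 rad14) to test compounds and scored growth inhibition relative to vehicle-treated controls.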

[5] = NCI Yeast Anticancer Drug Screen. Data for the bub3 strain (AID 167); settings: S. cerevisiae bub3 mutant strain, hits give high values; at 50.0 µM unless noted
How it was run: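 Inhibition values come from growth of compound-treated mutant yeast normalised to vehicle-treated controls.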

[6] = NCI Yeast Anticancer Drug Screen. Data for the mlh1 rad18 strain (AID 175); settings: S. cerevisiae mlh1 rad18 strain growth inhibition, hits give high values; at 50.0 µM unless noted
How it was run: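 Compound-treated yeast growth, normalised to vehicle controls. Strain bears defined DNA repair mutations.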

Measured: growth inhibition

Cc1ccc(S(=O)(=O)OCC2C3C=CC(C4C=CC43)C2COS(=O)(=O)c2ccc(C)cc2)cc1 (configuration not stated)
inactive: [1] -4.25% | [2] -0.65% | [3] -10% | [4] -25.3% | [5] 11.8% | [6] -0.4%

CCOC(=O)CC1(N)CC2c3ccccc3OC(=O)C2C(=O)N1 (configuration not stated)
inactive: [1] 10.6% | [2] 15.1% | [3] 6.15% | [4] 0.45% | [5] -2.8% | [6] -33.6%

O=C(CS(=O)(=O)c1ccccc1)c1ccccc1
inactive: [1] -14.4% and 14.6% | [2] -18.9% and 13.1% | [3] -6.05% and 12.6% | [4] 8.75% and 1.5% | [5] 0.55% and 29.9% | [6] -29.9% and 28.3%

OCC(O)COc1ccc(F)cc1 (configuration not stated)
inactive: [1] 19.7% | [2] -16.2% | [3] -0.15% | [4] 4.55% | [5] -6.25% | [6] -12.1%

COc1ccccc1N=Nc1c(O)n(-c2ccccc2)c(=S)n(-c2ccccc2)c1=O
inactive: [1] 36.2% | [2] -4.55% | [3] 26.8% | [4] -9.3% | [5] -2.85% | [6] 8.9%

C=CCNc1nc(Cl)nc2c1cnn2C
inactive: [1] 13.3% | [2] -3% | [3] -2.95% | [4] -21.3% | [5] 8.55% | [6] -5.15%

Brc1cccc(C=NC23CC4CC(CC(C4)C2)C3)c1
inactive: [1] 13.7% | [2] -13.8% | [3] 12.4% | [4] -52.1% | [5] -13.3% | [6] -4.6%
